{"source": "PubChem BioAssay AID631", "about": "(The Scripps Research Institute Molecular Screening Center, 2007)", "note": "Out of some 200,000 compounds screened, about 810 (0.41%) were called active. Rule as the data show it: active = activation above about 19%; inactive = the rest. The list comes from a sample in which actives are over-represented; it also holds similar structures and randomly drawn compounds.", "data": [{"molecular_target": "Peroxisome proliferator-activated receptor gamma (Homo sapiens) (UniProt P37231)", "sequence (P37231 whole entry, looked up)": "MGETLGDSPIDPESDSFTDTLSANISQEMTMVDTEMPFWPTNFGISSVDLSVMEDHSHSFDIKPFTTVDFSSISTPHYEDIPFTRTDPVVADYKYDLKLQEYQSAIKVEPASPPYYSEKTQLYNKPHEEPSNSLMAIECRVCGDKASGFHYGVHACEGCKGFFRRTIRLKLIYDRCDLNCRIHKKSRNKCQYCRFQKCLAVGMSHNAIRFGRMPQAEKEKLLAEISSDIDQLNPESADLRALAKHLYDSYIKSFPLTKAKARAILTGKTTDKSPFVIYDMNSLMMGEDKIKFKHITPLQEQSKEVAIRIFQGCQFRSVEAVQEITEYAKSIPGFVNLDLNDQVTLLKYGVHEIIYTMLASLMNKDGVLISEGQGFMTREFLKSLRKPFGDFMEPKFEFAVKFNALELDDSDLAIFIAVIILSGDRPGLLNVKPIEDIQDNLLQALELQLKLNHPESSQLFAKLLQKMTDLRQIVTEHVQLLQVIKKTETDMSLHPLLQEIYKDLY", "assay": "PPARgamma agonists recruiting SRC-1 coactivator, primary screen, biochemical (AID 631);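 also: 0% = DMSO and 100% = reference agonist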", "conditions": "PPARgamma-SRC-1 coactivator recruitment biochemical assay; at 8 µM; hits give high values", "values": [{"smiles": "Cc1ccc(C(=O)Nc2nnc(-c3cccs3)s2)cc1C", "activation": "21.8% (active)"}, {"smiles": "CN(C)/C(=N\\OC(=O)c1ccccc1)c1nonc1N", "activation": "2.5% (inactive)"}, {"smiles": "COc1ccc(C(=O)C[n+]2ccc(C)cc2)cc1", "activation": "0.2% (inactive)"}, {"smiles": "COc1ccc(C2/C(=C(/O)c3ccccc3)C(=O)C(=O)N2c2ncccn2)cc1OC", "note": "(configuration not stated)", "activation": "8.9% (inactive)"}, {"smiles": "CCOc1cc(C2C(C(=O)OC(C)C)=C(C)NC3=C2C(=O)CCC3)cc([N+](=O)[O-])c1O", "note": "(configuration not stated)", "activation": "-1% (inactive)"}, {"smiles": "CCOC(=O)c1c(N)nn(C(=O)c2ccccc2)c1-c1ccccc1", "activation": "3% (inactive)"}, {"smiles": "CCN1CCN(c2cc3nc(C)n(Cc4ccccc4)c(=O)c3cc2NC(=O)c2ccccc2F)CC1", "activation": "3.9% (inactive)"}, {"smiles": "CC(C)N(Cc1ccccc1)C(=S)Nc1ccc(OC(F)F)cc1", "activation": "-4.1% (inactive)"}, {"smiles": "O=C(Oc1ccccc1)Oc1ccc2c(c1)oc(=O)c1ccccc12", "activation": "33.7% (active)"}, {"smiles": "COc1cc(CNC2CCCC2)c(Br)cc1OCc1ccccc1", "activation": "1.4% (inactive)"}, {"smiles": "CCn1c(SCC(=O)Nc2cccc(F)c2)nnc1-c1cc2cc(Br)ccc2o1", "activation": "24.4% (active)"}, {"smiles": "CNC(=S)Nc1ccc([N+](=O)[O-])cc1", "activation": "7.4% (inactive)"}, {"smiles": "CC1=C(C(=O)N(C)C)C(c2ccccc2OC(F)F)NC(=O)N1", "note": "(configuration not stated)", "activation": "6.7% (inactive)"}, {"smiles": "CCN(CC)CCCNC(=O)c1cc(-c2cccc(Cl)c2)on1", "activation": "3.6% (inactive)"}, {"smiles": "CC(=O)Nc1ccccc1OC(C)C(=O)N1CCC(C)CC1", "note": "(configuration not stated)", "activation": "3.2% (inactive)"}, {"smiles": "C/C(=N\\Nc1nc(N2CCOCC2)nc(N2CCOCC2)n1)c1ccc([N+](=O)[O-])cc1", "activation": "1.7% (inactive)"}, {"smiles": "CCOC(=O)C1CCN(C(=O)Cn2cc(C#N)c3ccccc32)CC1", "activation": "-2.2% (inactive)"}, {"smiles": "C=CCn1c(-c2sc(-c3ccccc3)nc2C)n[nH]c1=S", "activation": "0.8% (inactive)"}, {"smiles": "Cc1nn2cc(-c3ccc(Cl)cc3)cnc2c1Br", "activation": "9.4% (inactive)"}, {"smiles": "CCN(CC)c1ccc(C(=O)N/N=C(\\C)c2cccc(OC)c2)cc1", "activation": "9.4% (inactive)"}, {"smiles": "COC(=O)c1cccnc1NC(=S)NC(C)C", "activation": "5.1% (inactive)"}, {"smiles": "CNS(=O)(=O)c1ccc(N2CCCC2=O)c([N+](=O)[O-])c1", "activation": "-1.5% (inactive)"}, {"smiles": "COc1ccc(Nc2nc(=O)[nH]nc2C)cc1", "activation": "5.2% (inactive)"}, {"smiles": "O=C(O)c1ccn(COc2ccc(Br)cc2)n1", "activation": "7.4% (inactive)"}, {"smiles": "COc1ccc(-c2nnco2)cc1OC", "activation": "-4% (inactive)"}, {"smiles": "Cc1cc(Nc2ccccc2)n(C(=O)c2ccc(N)cc2)n1", "activation": "3.5% (inactive)"}, {"smiles": "O=C(NCCOc1ccccc1F)Nc1ccc(Br)cc1", "activation": "3.6% (inactive)"}, {"smiles": "COCCCNC(=S)NNC(=O)C(O)(c1ccccc1)c1ccccc1", "activation": "-2.3% (inactive)"}, {"smiles": "CCCNC(=O)c1c(Cl)cnn1-c1ccc(C)cc1", "activation": "-0.9% (inactive)"}, {"smiles": "CCOC(=O)C1CCN(C(=O)CSc2cc(=O)n(C)c3ccccc23)CC1", "activation": "49.8% (active)"}, {"smiles": "COc1ccc(C(=O)OCC(=O)NCC2CCCO2)cc1[N+](=O)[O-]", "note": "(configuration not stated)", "activation": "15% (inactive)"}, {"smiles": "COc1cccc(C2SCC(=O)N2c2cccc(C)c2)c1OC", "note": "(configuration not stated)", "activation": "2.3% (inactive)"}, {"smiles": "CCc1ccc(-n2c(SCc3cc(=O)n4cc(Br)ccc4n3)nc3[nH]ncc3c2=O)cc1", "activation": "23.4% (active)"}, {"smiles": "Cc1cccc2cc(C#N)c(N3CCCC3)nc12", "activation": "7.6% (inactive)"}, {"smiles": "O=c1cc(O)c(-c2cccc(C(F)(F)F)c2)c(Cl)[nH]1", "activation": "8% (inactive)"}, {"smiles": "Cc1ccc(-c2ccc(/C=C(\\C#N)C(N)=S)o2)c([N+](=O)[O-])c1", "activation": "22.9% (active)"}, {"smiles": "COc1ccccc1C1/C(=C(/O)c2ccc(C)cc2)C(=O)C(=O)N1Cc1ccco1", "note": "(configuration not stated)", "activation": "10.8% (inactive)"}, {"smiles": "Cc1ccc(-c2cc(C(=O)NCc3cn(C)nc3C)c3cc(Br)ccc3n2)cc1", "activation": "22.7% (active)"}, {"smiles": "CCN(CCCNC(=O)CSc1cc(=O)n(C)c2cc(Cl)ccc12)Cc1ccccc1", "activation": "55.4% (active)"}, {"smiles": "COc1ccccc1CCNC(=O)CSc1nnc2ccc(-c3cccnc3)nn12", "activation": "4.1% (inactive)"}, {"smiles": "O=C(C1CCN(C2CCN(Cc3cccc4c3OCO4)CC2)CC1)N1CCOCC1", "activation": "1.6% (inactive)"}, {"smiles": "O=C(/C=C/Nc1ccccc1OC(F)(F)F)C(F)(F)F", "activation": "-4.7% (inactive)"}, {"smiles": "O=C(O)c1ccc(N/N=C/c2ccc3ncccc3c2)cc1", "activation": "7.5% (inactive)"}, {"smiles": "CC(=O)c1ccc(-n2nnnc2SCC(=O)N2CCN(C(=O)c3ccco3)CC2)cc1", "activation": "0.3% (inactive)"}, {"smiles": "COc1cc2c(cc1OC)C(=O)NCC(C)(C)O2", "activation": "9.4% (inactive)"}, {"smiles": "CC(=O)n1c(C=Nc2ccccc2)c(O)c2ccccc21", "activation": "22.7% (active)"}, {"smiles": "Cn1c(-c2sc3cc(C(F)(F)F)cnc3c2-c2ccccc2)n[nH]c1=S", "activation": "36.3% (active)"}, {"smiles": "CCOc1ccc(S(=O)(=O)Nc2ccncc2)c(C)c1C", "activation": "7.6% (inactive)"}, {"smiles": "COc1ccc(OC)c(C(=O)CSc2nnc(-c3cccs3)o2)c1", "activation": "11.4% (inactive)"}, {"smiles": "CCSc1nc(-c2ccc(OC)cc2)cc(-c2ccc(OC)cc2)c1C#N", "activation": "-1.5% (inactive)"}, {"smiles": "CCCc1nnc(NC(=O)c2cccs2)s1", "activation": "-1.6% (inactive)"}, {"smiles": "C=CCN(CC=C)CCOc1ccccc1[N+](=O)[O-]", "activation": "2.5% (inactive)"}, {"smiles": "O=C1CCC(=O)N1c1ccc(NCCc2ccccc2F)c([N+](=O)[O-])c1", "activation": "9% (inactive)"}, {"smiles": "O=C(CSc1nc2c(cnn2-c2ccc(F)cc2)c(=O)[nH]1)N1CCCCCC1", "activation": "1.2% (inactive)"}, {"smiles": "CCS(=O)(=O)Nc1cc(C(=O)OC)ccc1C(=O)OC", "activation": "7% (inactive)"}, {"smiles": "Cn1c(-c2sccc2OCc2cccc(C(F)(F)F)c2)n[nH]c1=S", "activation": "2.2% (inactive)"}, {"smiles": "O=c1c2sccc2nc(SCc2cc(=O)n3ccccc3n2)n1-c1ccc(Br)cc1", "activation": "3% (inactive)"}, {"smiles": "CC(=O)c1sc2nc(SCC(=O)N3CCCCC3)[nH]c(=O)c2c1C", "activation": "19.1% (active)"}, {"smiles": "CC(C)C(NC(=O)C1CCC(C(C)(C)C)CC1)C(=O)NCCCN1CCCCC1", "note": "(configuration not stated)", "activation": "13.2% (inactive)"}, {"smiles": "CC1(C)C(C=C(Cl)Cl)C1C(=O)N(Cc1ccc(Cl)cc1)C1CCS(=O)(=O)C1", "note": "(configuration not stated)", "activation": "1.5% (inactive)"}, {"smiles": "CCn1ccnc1CN(C)Cc1nc(-c2ccc3c(c2)OCO3)no1", "activation": "3.8% (inactive)"}, {"smiles": "Cc1ccccc1-c1n[nH]c(=S)n1C", "activation": "3.3% (inactive)"}]}]}
